Records with an inconclusive call do not appear. The source made the active and inactive calls. The call rests on the fitted dose curve; in most records, active means well fitted cell-killing curve with a large enough effect; inconclusive means small, poorly fitted or top-dose-only effect; inactive means flat fitted curve, though single readings scatter.
Test: qHTS of pediatric cancer cell lines to identify multiple opportunities for drug repurposing: Primary screen for TC32 cells (AID 1347089); further: nearly all actives have a fitted effect of over 60% in size
Details: TC32 Ewing sarcoma viability, CellTiter-Glo luminescence, 48 h; series mostly up to 45.8 µM
From the text: Drug repurposing or repositioning has been offered as a strategy for drug development in oncology programs. This approach has special potential for childhood cancers and other rare or orphan diseases, where the expected return on new drug development has been a disincentive to pharmaceuticals.
In this project we exploit the poly-pharmacology of drugs to discover new indications via phenotypic screening of a panel of 19 well-characterized cell lines derived from solid tumors seen in children and adolescents. The goal is to identify approved drugs with previously unrecognized anticancer properties that has the potential to reveal new mechanisms and biological processes involved in carcinogenesis or drug resistance. We employed a titration-based paradigm (quantitative high-throughput screening or qHTS), where all compounds were tested at multiple concentrations for their effect on cell viability. Concentration-response curves (CRCs) were derived directly from the primary screen, and both potency and efficacy values were used to identify compounds with robust bioactivity profiles. We screened the NIH Chemical Genomics Center (NCGC) Pharmaceutical Collection (NPC) and Mechanism Interrogation Plate (MIPE) small molecule collections of approved and investigational compounds against these cell lines; and measured metabolically active cells after 48 hours of compound treatment as a proxy for cell viability.
Assay Submitter: Nathalia J. Martinez, National Center for Advancing Translational Sciences, National Institutes of Health, Rockville, MD, USA; email: natalia.martinez@nih.gov
[1] Shen, M et al. Quantitative high-throughput phenotypic screening of pediatric cancer cell lines identifies multiple opportunities for drug repurposing. Oncotarget 2017 Dec 19;9(4):4758-4772. PMID 29435139.
The cells were obtained from University of North Carolina (UNC), Pediatric Preclinical Testing Program (PPT), and Coriell Institute (CI).
qHTS cell viability assay:
Cells were assayed in growth media at a density of 500-1,000 cells/well. Five microliters of cells were dispensed into 1,536-well, white, solid-bottom, TC-treated plates (Greiner Bio One) using a multidrop dispenser and incubated at 37 degrees C, 5% CO2, under a humidified atmosphere for 5 hours. Twenty-three nanoliters of compounds and controls (neutral control DMSO or positive control bortezomib at final concentration of 2.3 uM) were subsequently transferred by Kalypsys pintool. For primary screens, the MIPE collection was tested at 11-point dilutions (final concentrations range from 0.78 nM to 46 µM) and the NPC collection at 8-point dilutions (final concentrations range from 0.59 nM to 46 µM). Compounds tested in follow-up screens were assayed at 11-point dilutions. Cells were incubated for 48 hours, followed by addition of 3 uL of CellTiter-Glo (Promega). After a 15min incubation at room temperature, samples were analyzed for luminescence intensity using a ViewLux High-throughput CCD imager equipped with clear filters.
Potency means the concentration at half of the fitted maximal effect.

Compound | Potency
Cc1ccc(C(=O)Nc2ccc(CN3CCN(C)CC3)c(C(F)(F)F)c2)cc1C#Cc1cnc2cccnn12 | 14.7 µM (active)
CC(C)Nc1cc(C(F)(F)F)cc2nc(NC(=O)c3cccnc3)nn12 | inactive
CC(=O)OCCN1C(=O)c2c(C)nc3ccc(S(=O)(=O)N4CCOCC4)cc3c2C1=O | inactive
COc1ccc(F)c(F)c1C(=O)c1cnc(NC2CCN(S(C)(=O)=O)CC2)nc1N | 5.87 µM (active)
CC(C)(C)c1cnc(CSc2cnc(NC(=O)C3CCNCC3)s2)o1 | 1.31 µM (active)
CCc1c2c(nc3ccc(O)cc13)-c1cc3c(c(=O)n1C2)COC(=O)[C@]3(O)CC | 0.0083 µM (active)
O=C(O)CCCc1c[nH]c2ccccc12 | inactive
Clc1ccc2ncc(-c3cccc(NC4CNC4)n3)n2c1 | inactive
Nc1cc(C(F)(F)F)c(-c2cc(N3CCOCC3)nc(N3CCOCC3)n2)cn1 | 2.62 µM (active)
Cc1ccc(S(=O)(=O)Nc2cc(Cl)ccc2C(=O)Nc2nc(-c3ccccc3)cs2)cc1 | inactive
CCCCN1CCC(CNC(=O)c2c3n(c4ccccc24)CCCO3)CC1 | inactive
Cc1ccc(C(=O)Nc2cccc(C(F)(F)F)c2)cc1-c1ccc2nc(NCCN3CCOCC3)ncc2c1 | 18.6 µM (active)
COc1cc2c(NC3CCN(C(C)C)CC3)nc(C3CCCCC3)nc2cc1OCCCN1CCCC1 | inactive
CCCNC(=O)Nc1ccc(Oc2ncnc3cc(OC)c(OC)cc23)cc1Cl | inactive
CC(C)c1cnn2c(NCc3ccccc3)cc(N[C@@H](CO)[C@H](O)CO)nc12 | 1.47 µM (active)
CC(C)c1nn(-c2c(Cl)cccc2Cl)c2nc(Cc3ccc(OCCO)cc3)[nH]c(=O)c12 | 0.131 µM (active)
Cc1cc(Nc2cc(N3CCN(C)CC3)nc(C=Cc3ccccc3)n2)n[nH]1 | 6.02 µM (active)
COc1cccc(Nc2c(C(N)=O)cnc3c(C)cc(S(=O)(=O)c4cccc(C(=O)N(C)C)c4)cc23)c1 | inactive
C[C@@H](Oc1cc(-c2cnn(C3CCNCC3)c2)cnc1N)c1c(Cl)ccc(F)c1Cl | 20.8 µM (active)
CC(=O)Nc1nc(C)c(-c2ccc(Cl)c(S(=O)(=O)NCCO)c2)s1 | 4.15 µM (active)

Compound | Potency
C1Cc2[nH]nc(-c3nn[nH]n3)c2C1 | inactive
CCC[C@H](NC(=O)C(C#N)=Cc1cccc(Br)n1)c1ccccc1 | inactive
COc1c(N2C[C@@H]3CCCN[C@H]3C2)c(F)cc2c(=O)c(C(=O)O)cn(C3CC3)c12 | inactive
COc1cc(Nc2ncc(F)c(Nc3ccc4c(n3)N(COP(=O)(O)O)C(=O)C(C)(C)O4)n2)cc(OC)c1OC | inactive
NC(=O)Nc1cc(-c2cccc(F)c2)sc1C(=O)N[C@H]1CCCNC1 | 2.34 µM (active)
CN(C)CC(C)(C)CNc1nn2c(-c3ccccc3)nnc2cc1C1CCC1 | 18.6 µM (active)
C=CC(=O)Nc1cc2c(Nc3ccc(F)c(Cl)c3)ncnc2cc1C#CC(C)(C)N1CCN(C)CC1 | 11.7 µM (active)
Cc1cc(Nc2cc(N3CCN(C)CC3)nc(Sc3ccc(NC(=O)C4CC4)cc3)n2)n[nH]1 | 0.93 µM (active)
Cn1c(CNc2ccc(C(=N)N)cc2)nc2cc(C(=O)N(CCC(=O)O)c3ccccn3)ccc21 | inactive
O=C(CCCCCCNC(=O)c1cnc(N(c2ccccc2)c2ccccc2)nc1)NO | 18.6 µM (active)
CS(=O)(=O)c1ccc(-c2cnc(N)c(C(=O)Nc3ccccc3)n2)cc1 | inactive
CC(C)c1cc(-c2n[nH]c(=O)n2-c2ccc3c(ccn3C)c2)c(O)cc1O | 0.131 µM (active)
CCCCCN(CCC12CC3CC(CC(C3)C1)C2)C(=O)NCCCc1ccncc1 | inactive
C=CC(=O)Nc1cccc(Oc2nc(Nc3ccc(N4CCN(C)CC4)cc3)ncc2Cl)c1 | 7.39 µM (active)
CCS(=O)(=O)c1cccc(-c2cc(C(=O)NC3CCN(C)CC3)c(C)c3[nH]c4ncc(C)cc4c23)c1 | 0.415 µM (active)
Nc1ncnc2c1c(-c1cnc3[nH]ccc3c1)nn2C1CCCC1 | 5.87 µM (active)
N#Cc1c(O)c2c(-c3ccc(-c4ccccc4O)cc3)csc2[nH]c1=O | inactive
CC(O)C1C(=O)N2C(C(=O)O)=C(SC3CNC(C(=O)N(C)C)C3)C(C)C12 (stereo not given) | inactive
C[C@H]1C[C@@H]2[C@@H]([C@@H](O)C[C@@]3(C)[C@H]2CC[C@]3(O)C(=O)CO)[C@@]2(C)C=CC(=O)C=C12 | inactive
CCNC(=O)Nc1ccc2ncc(Nc3ccc(C)cc3)nc2n1 | 1.86 µM (active)
